Source: PubChem BioAssay (National Center for Advancing Translational Sciences (NCATS))
The sample as a whole holds a higher share of hits than the screen did.
KDM5B inh: Primary screen for KDM5B Histone Demethylases FDH-coupled qHTS. Lysine-specific demethylase 5B (Homo sapiens), Q9UGL1. KDM5B demethylase, FDH-coupled NADH fluorescence (FDH is formaldehyde dehydrogenase). 220,000 tested, 2.6% active. Potency, µM (highest dose often 57.7 µM), hits mostly inhibitors; active = well fitted inhibition curve with a large enough effect; note: 0% is about no effect; nearly all actives have a fitted effect of over 70% in size
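Inhibition is measured as reduced NADH fluorescence generation from FDH coupling to formaldehyde release. Truncated KDM5BΔAP at 200 nM final acts on H3K4me3 peptide (12.5 µM in substrate mix) in pH 7.5 HEPES buffer with Tween-20, 30 min, room temperature.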
The depositor's hits bear a star. Potency is the fitted concentration of half-maximal effect.

How did Cc1ccoc1C(=O)Nc1ccc(-c2ccccc2)cc1 do in these assays?
KDM5B inh: inactive

What do the screens show for `CCOC(=O)c1cnc2c(Cl)cccc2c1Nc1ccccc1OC`?
KDM5B inh: inactive

Results for O=[S+]([O-])(Nc1cccnc1)c1ccc2c(c1)OCCN(Cc1cncc(F)c1)C2 ?
KDM5B inh: inactive

Results for CCOc1ccc(N(C(=O)C23CC4CC(CC(C4)C2)C3)C2C=CS(=O)(=O)C2)cc1 (centres undefined) ?
KDM5B inh: inactive

How did Cn1c(SCC(=O)NC2CCCCC2)nnc1-c1cccnc1 do in these assays?
KDM5B inh: inactive

What do the screens show for `O=c1cc(N2CCOCC2)oc2c(-c3cccc4[nH]ccc34)nccc12`?
KDM5B inh: inactive

How did CC(C)NC(=O)C(C#N)(Cc1ccc(C#N)cc1)Cc1ccc(C#N)cc1 do in these assays?
KDM5B inh: inactive

How did Cc1ccccc1Cn1nc(C)c(NS(=O)(=O)c2c(C)nn(C(F)F)c2C)c1C do in these assays?
KDM5B inh: inactive

Results for COc1ccccc1OCc1nnc(C(=O)N2CCC[C@@H]2C(c2ccccc2)c2ccccc2)n1-c1ccccc1 ?
KDM5B inh: inactive

How did COc1ccc(NC(=O)c2ccco2)cc1NC(=O)c1cccc(C)c1 do in these assays?
KDM5B inh: inactive

Results for CCc1noc(-c2cccn3c(CNC(=O)c4ccc(F)c(F)c4)nnc23)n1 ?
KDM5B inh: 4µM*

How did N#CCSc1ccccc1C(=O)Nc1ccc2c(c1)OCCO2 do in these assays?
KDM5B inh: inactive

How did CCN(c1ccc2c(c1)OCO2)C1CN(C(=O)OC(C)(C)C)C1 do in these assays?
KDM5B inh: 89µM*

What do the screens show for `COc1nccnc1NC1CCN(C(=O)NC2CCCCC2)CC1`?
KDM5B inh: 32µM*

Results for CCC(=O)N1CCCC(CN2CCN(c3ccccn3)CC2)C1 (centres undefined) ?
KDM5B inh: inactive

What do the screens show for `COc1ccc(Cl)cc1NC(=O)CCc1ncc(-c2ccc(F)cc2)o1`?
KDM5B inh: inactive

Results for Cc1ccc(CCC(=O)N(C)Cc2cccs2)cc1 ?
KDM5B inh: inactive

What do the screens show for `O=C(c1cc(Br)cn2ccnc12)N1CCC(N2CCCCC2)CC1`?
KDM5B inh: 28µM*

How did O=C(c1ccc2c(c1)OCO2)N1CCc2nc(C3CC3)nc(-c3ccc(Cl)cc3)c2CC1 do in these assays?
KDM5B inh: inactive

What do the screens show for `COc1ccc(N2CC(c3noc(-c4ccccc4F)n3)CC2=O)cc1OC` (centres undefined)?
KDM5B inh: inactive

Results for COCCN1C(=O)c2n[nH]c(-c3ccco3)c2C1c1ccc(OC)c(OC)c1 (centres undefined) ?
KDM5B inh: inactive

What do the screens show for `O=C(Cc1c[nH]c2ncc(-c3ccc(F)cc3)cc12)N1CCOCC1`?
KDM5B inh: 28µM*

How did C[S+](=O)([O-])c1ccc(-c2cc(C(=O)N3CCCC3)nn3cccc23)cc1 do in these assays?
KDM5B inh: inactive

What do the screens show for `COc1ccc(CC(=O)N2CCC[C@H]2c2nc(-c3ccccc3Cl)no2)cc1`?
KDM5B inh: inactive

Results for NC1CCc2nn(CC(=O)NCCOc3ccccc3)c(=O)n2CC1 (centres undefined) ?
KDM5B inh: inactive

How did COc1ccc(CNC(=O)C[C@@H]2C[C@@H](C(C)C)[C@H](CNC(=O)c3ccc(NC(C)=O)cc3)C=C2C)cc1 do in these assays?
KDM5B inh: inactive

Results for c1ccc(Nc2cc3c(cn2)NCCN(Cc2ccccn2)C3)cc1 ?
KDM5B inh: 35µM*

How did COc1cccc(C(=O)N2CCC(N(C)C3CCOCC3)CC2)c1 do in these assays?
KDM5B inh: inactive

How did CNC(=O)[C@@H]1CN(Cc2ccccc2)C[C@H]1c1n[nH]c(C)n1 do in these assays?
KDM5B inh: inactive

How did O=C(NCc1ccc2c(c1)OCO2)c1nc(-c2cccc(C(F)(F)F)c2)c2ccccn12 do in these assays?
KDM5B inh: 11µM*

How did CCN1CCN(C(c2cccs2)c2c(NC(=O)c3ccccc3)sc(C)c2C)CC1 (centres undefined) do in these assays?
KDM5B inh: inactive

Results for O=C1CN(C(=O)[C@H]2CN(Cc3ccccc3)C[C@H]2C(=O)O)CCN1 ?
KDM5B inh: inactive

How did COCCNC(=O)C1(C)CN(Cc2ccccc2)Cc2ccc(Nc3ccccc3)nc21 (centres undefined) do in these assays?
KDM5B inh: 32µM*

Results for CC(C)c1noc([C@@H]2C[C@H](NC(=O)C3CCCCC3)CN2C)n1 ?
KDM5B inh: inactive

How did N#Cc1cccc(CN2CCC3(CC2)COCCN3C(=O)OCc2ccccc2)c1 do in these assays?
KDM5B inh: inactive

What do the screens show for `COCc1cn(C[C@H]2C[C@@H](NCc3cccc4c3OCO4)[C@H](O)[C@@H]2O)nn1`?
KDM5B inh: inactive

What do the screens show for `O=C(Nc1cccc2cccnc12)NC1CCCCC1`?
KDM5B inh: inactive

How did COC[C@H]1CCCN1Cc1cn(-c2ccccc2)nc1-c1ccc(OC)cc1F do in these assays?
KDM5B inh: inactive

Results for CN1c2cc(C(=O)N3CCOCC3)ccc2OCC1CC(=O)NC(C)(C)C (centres undefined) ?
KDM5B inh: inactive

What do the screens show for `COc1cccc(CN2CC[C@@H](CO)N(C)c3nc(C)ccc3C2)c1`?
KDM5B inh: 35µM*

Results for COc1cccc(Nc2cnc3ccc(N4CCOCC4)nn23)c1 ?
KDM5B inh: inactive

How did CN(C)c1nc2c(c(=O)[nH]1)CCN(Cc1ccc(Cl)c(F)c1)CC2 do in these assays?
KDM5B inh: 28µM*

Results for CCc1nc2c(c(-c3ccc(OC)cc3)n1)CCN([S+](=O)([O-])c1ccc(N(C)C)cc1)CC2 ?
KDM5B inh: inactive

Results for CS(=O)(=O)N1CCCCC1CCNc1nccc(-c2cccnc2)n1 (centres undefined) ?
KDM5B inh: 32µM*

What do the screens show for `COc1ccc(-c2onc(C)c2C(=O)N[C@@H](C)c2ccc(OC)cc2)cc1`?
KDM5B inh: inactive

Results for O=C(N[C@@H]1CN(C(=O)Nc2ccc(F)cc2)CCC[C@H]1O)c1ccc(OCCN2CCCC2)cc1 ?
KDM5B inh: 28µM*

How did Cc1cc(NC(=O)Cn2c(=O)n(-c3ccc(C)c(C)c3)c(=O)c3sccc32)no1 do in these assays?
KDM5B inh: inactive

Results for Cc1cc(-c2ccnc(-c3nnc(C)n3CCN3CCOCC3)c2)ccn1 ?
KDM5B inh: inactive

What do the screens show for `O=C(NCc1cnccn1)c1ccc(-c2ncc3cnc(-c4cccc(F)c4)cn23)cc1`?
KDM5B inh: 35µM*

How did CN(C)c1nc2c(c(=O)[nH]1)CCN(Cc1cc(F)c(F)c(F)c1)CC2 do in these assays?
KDM5B inh: inactive

What do the screens show for `CCC(C)c1ccc(NC(=O)N2CCN(Cc3ccc(Cl)s3)CC2)cc1` (centres undefined)?
KDM5B inh: inactive

What do the screens show for `CCC(=O)NCCSCc1cccs1`?
KDM5B inh: inactive

How did O=C(Nc1nc(-c2ccc(-c3ccccc3)cc2)cs1)C1CCN(C(=O)c2ccoc2)CC1 do in these assays?
KDM5B inh: inactive

How did O=C(Cc1c[nH]c2ncc(-c3ccncc3)cc12)N1CCOCC1 do in these assays?
KDM5B inh: inactive

How did CC(C(=O)c1c[nH]c2ccccc12)N1CCC(C(N)=O)CC1 (centres undefined) do in these assays?
KDM5B inh: inactive

How did Cc1ccccc1-c1nnc(SCC(=O)c2ccc(C#N)cc2)n1C do in these assays?
KDM5B inh: inactive

Results for O=C(CCCC(=O)OCC(=O)c1ccc(Br)cc1)OCC(=O)c1ccc(Br)cc1 ?
KDM5B inh: inactive

What do the screens show for `CNC(=O)[C@@H](c1ccccc1F)N1CCC[C@H]1C(=O)N1CCOCC1`?
KDM5B inh: inactive

Results for NC1CCc2nn(CC(=O)N3CCc4ccccc43)c(=O)n2CC1 (centres undefined) ?
KDM5B inh: inactive

How did O=C(CSc1nc2cc(S(=O)(=O)N3CCCCC3)ccc2o1)Nc1ccccc1F do in these assays?
KDM5B inh: inactive

Results for CCCCNC(=O)Cc1c[nH]c2ccccc12 ?
KDM5B inh: inactive

How did Cc1ccc(C)c([S+](=O)([O-])c2nnn3c2nc(NC2CC2)c2ccccc23)c1 do in these assays?
KDM5B inh: 79µM*
